The text below walks through data of PubChem BioAssay (NCATS).

The structures appear in SMILES notation. Records with an inconclusive call do not appear. Where a call stands in place of a potency, no number is given. The source made the active and inactive calls. Calls come from the whole dose curve; as a rule, active = well fitted inhibition curve with a large enough effect; inconclusive = small, poorly fitted or top-dose-only effect; inactive = no such curve, though single readings can be large or run the other way.
Potency is the fitted concentration of half-maximal effect.

This experiment deals with Thioredoxin reductase 1, cytoplasmic (Rattus norvegicus) (UniProt O89049). The experiment in a line: qHTS Assay for Inhibitors of Mammalian Selenoprotein Thioredoxin Reductase 1 (TrxR1) (AID 488773). Note: nearly all actives have a fitted effect of over 40% in size. Conditions: purified TrxR1 enzyme activity; Potency: inhibition; series mostly up to 57.1 µM. The text has this: The selenoprotein thioredoxin reductase (TrxR; EC 1.8.1.9) is a FAD containing homodimeric pyridine nucleotide-disulfide oxidoreductase with many cellular roles. Together with NADPH and its prime substrate thioredoxin (Trx), the enzyme forms the core of the Trx system. The mammalian Trx system exerts a wide spectrum of functions including redox regulation, antioxidant defense, regulation of transcription factors as well as support of cell growth and replication. Many of these functions involve the reduction of Trx, which may subsequently reduce a number of different substrates including ribonucleotide reductase, peroxiredoxins or NFkB. Mammalian TrxR itself also has a broad substrate specificity, reducing both protein and non-protein substrates, including low molecular weight compounds such as dehydroascorbate, lipoic acid, ubiquinone, and juglone. In addition, several drugs in clinical use for anticancer treatment are indeed known to target TrxR1.
Chain of Thioredoxin reductase 1, cytoplasmic (Rattus norvegicus) (O89049 whole entry, looked up): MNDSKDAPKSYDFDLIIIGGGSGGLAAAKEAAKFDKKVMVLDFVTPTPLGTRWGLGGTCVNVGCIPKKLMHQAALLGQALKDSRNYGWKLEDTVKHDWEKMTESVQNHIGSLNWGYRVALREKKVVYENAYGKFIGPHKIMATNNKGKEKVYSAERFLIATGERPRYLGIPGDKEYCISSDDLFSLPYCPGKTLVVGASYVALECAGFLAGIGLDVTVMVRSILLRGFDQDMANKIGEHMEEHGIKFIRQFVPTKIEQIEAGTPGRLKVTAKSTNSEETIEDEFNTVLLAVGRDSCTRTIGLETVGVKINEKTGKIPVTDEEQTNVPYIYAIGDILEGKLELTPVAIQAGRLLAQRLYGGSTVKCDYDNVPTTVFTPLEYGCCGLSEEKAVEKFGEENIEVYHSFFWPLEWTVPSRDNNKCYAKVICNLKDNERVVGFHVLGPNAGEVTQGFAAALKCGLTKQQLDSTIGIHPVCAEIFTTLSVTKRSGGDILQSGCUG
This BioAssay is a validation of an NADPH fluorescence-based, dual-purpose qHTS rTrxR1 assay designed to find potential inhibitors and substrates of rTrxR1. For this particular BioAssay, actives are potential inhibitors. See related BioAssay for substrate data deposition.
Assay protocol: 2 uL of reagents (buffer in column 4 as negative control and 90 nM rTrxR1 in columns 1-3 and 5-48) were dispensed into Greiner black solid-bottom 1,536-well assay plates, followed by 1 uL of NADPH (400 uM final concentration) to each well. The plates were centrifuged at 1000 rpm for 15 seconds and subsequently incubated for 5 min at room temperature (~22 deg C) to allow for rTrxR1 reduction. Compounds (23 nL) were then transferred via Kalypsys pin tool equipped with 1536-pin array (10 nL slotted pins, V&P Scientific, San Diego, CA). In addition, a duplicate 2-fold serial dilution of the control compounds auranofin, a known gold-based TrxR1 inhibitor, and juglone (5-hydroxy-1,4-naphthoquinone), a natural TrxR1 substrate, were pin-transferred to columns 2 and 3, respectively. After incubation for 15 min at room temperature (~22 deg C), 1 uL of selenite (400 uM final concentration) were dispensed to each well. The plate was immediately transferred to a ViewLux high-throughput CCD imager (PerkinElmer), wherein kinetic measurements of NADPH fluorescence (Ex 340 nm, Em 450 nm) were acquired (8 minute kinetic read, see Table 1). Read 1 was utilized to assess the capacity of a compound to serve as an rTrxR1 substrate, i.e. a decrease in NADPH fluorescence compared to the no-compound background is an indication of a substrate behavior for that particular compound. For inhibitory activity of a compound, delta values, computed as the difference in fluorescence intensity between the first and last reads of an 8-minute time kinetic window, were used. All reagents were diluted in an assay buffer consisting of 50 mM Tris-HCl, pH 7.5, 2 mM EDTA, and 0.01% Tween-20.
Throughout the screen, reagent bottle and all liquid lines were made light-tight to minimize reagent degradation. All screening operations were performed on a fully integrated robotic system (Kalypsys, San Diego, CA) containing one RX-130 and two RX-90 anthropomorphic robotic arms (Staubli, Duncan, SC). Library plates were screened starting from the lowest and proceeding to the highest concentration, and a 'double-pinning' step of the highest concentration was required to access higher concentrations of compounds. Vehicle-only plates, with DMSO being pin-transferred to the columns 5-48, were inserted uniformly at the beginning and the end of each library in order to monitor and record any shifts in the background, which can be affected by reagent dispensers or loss in enzyme activity over time. Screening data were corrected, normalized, and concentration-effect relationships were derived by using publicly-available curve fitting algorithms developed in-house (http://ncgc.nih.gov/pub/openhts).
`CCN1CCC[C@H]1CNC(=O)c1cc(S(N)(=O)=O)ccc1OC`: the Potency result was “inactive”.

As to `CC(=O)c1ccc(S(=O)(=O)NC(=O)NC2CCCCC2)cc1`, the Potency result was “inactive”.

In the case of `CC(=O)CCCCn1c(=O)c2c(ncn2C)n(C)c1=O`, the Potency result is “inactive”.

For `Clc1ccc(Cn2c(CN3CCCC3)nc3ccccc32)cc1`, the Potency result is “inactive”.

For the compound `NC(N)=Nc1nc(CSCC/C(N)=N/S(N)(=O)=O)cs1`, the Potency entry is “inactive”.

For the compound `CCCNC(=O)NS(=O)(=O)c1ccc(Cl)cc1`, the Potency result is “inactive”.

Take `CC(=O)O[C@]1(C(C)=O)CC[C@H]2[C@@H]3C=C(Cl)C4=CC(=O)[C@@H]5C[C@@H]5[C@]4(C)[C@H]3CC[C@@]21C`: the Potency entry is “inactive”.

For `CC(C)OC(=O)C(C)(C)Oc1ccc(C(=O)c2ccc(Cl)cc2)cc1`, the Potency result is “inactive”.

On to `O=c1cc(-c2ccc(O)cc2)oc2cc(O)cc(O)c12`, for which the Potency result was “inactive”.

In the case of `Clc1ccc(C(c2ccc(Cl)cc2)n2cc[n+](CC(OCc3ccc(Cl)cc3Cl)c3ccc(Cl)cc3Cl)c2)cc1` (configuration not stated), the Potency result is “inactive”.

Turning to `C[N+](C)(C)CC(=O)O`, the Potency result is “inactive”.

For `CCN(CC)C(=O)c1ccc(O)c(OC)c1`, the Potency entry is “inactive”.

As for `CCN(CC)CCNC(=O)c1ccc(N)cc1`, the Potency result was “inactive”.

Consider `O=C(NCCN1CCOCC1)c1ccc(Cl)cc1`, for which the Potency entry is “inactive”.

Take `O=c1c(-c2ccc(O)cc2)coc2cc(O)ccc12`: the Potency is 8.44 µM (active).

For `COC(=O)[C@@H]1[C@H]2C[C@H]3c4[nH]c5ccccc5c4CCN3C[C@@H]2CC[C@@H]1O`, the Potency result is “inactive”.

Turning to `O=C1NCC2(CCN(CCc3ccccc3)CC2)O1`, the Potency entry was “inactive”.

As for `CCCCCN(C)CCC(O)(P(=O)(O)O)P(=O)(O)O`, the Potency entry is “inactive”.

In the case of `O=C1NC(=O)C(c2ccccc2)(c2ccccc2)N1`, the Potency entry is “inactive”.

`CC(=O)N[C@@H](CS)C(=O)O`: the Potency result was “inactive”.

On to `C[N+](C)(C)CCCCCC[N+](C)(C)C`, for which the Potency entry was “inactive”.

On to `COc1cccc(-c2cc(=O)c3ccccc3o2)c1N`, for which the Potency entry is “inactive”.

As to `NCCS`, the Potency result was “inactive”.

In the case of `CC(C)NCC(O)COc1cccc2[nH]ccc12` (configuration not stated), the Potency result was “inactive”.

As to `CCn1cc(C(=O)O)c(=O)c2ccc(C)nc21`, the Potency result was “inactive”.

On to `CC(C)(C)c1ccc(C(O)CCCN2CCC(C(O)(c3ccccc3)c3ccccc3)CC2)cc1` (configuration not stated), for which the Potency result was “inactive”.

As to `CN(C)CCC(c1ccccc1)c1ccccn1` (configuration not stated), the Potency entry was “inactive”.

`CCCCC1C(=O)N(c2ccccc2)N(c2ccccc2)C1=O`: the Potency result is “inactive”.

For the compound `CC/C(=C(\c1ccccc1)c1ccc(OCCN(C)C)cc1)c1ccccc1`, the Potency result was “inactive”.

With `Cc1cccc(C)c1OCC(C)N` (configuration not stated), the Potency entry was “inactive”.

Consider `O=C(O)CCc1nc(-c2ccccc2)c(-c2ccccc2)o1`, for which the Potency result is “inactive”.

For the compound `CCN(CC)CCOC(=O)c1ccc(N)cc1`, the Potency result is “inactive”.
